The values below come from PubChem BioAssay (Tox21).

Active and inactive are the calls of the source. Calls follow the shape of the dose curve; as a rule, active = well fitted curve in the direction sought with a large enough effect in the repeat runs; inconclusive = weak or mixed curves; inactive = flat fitted curve, though single readings scatter.

The test is described as follows: qHTS assay to test for compound auto fluorescence at 535 nm (green) in HepG2 cells (AID 720675). The settings on record: green autofluorescence 485/535 nm, 1 h; series mostly up to 91.3 µM. The source says: National Center for Advancing Translational Sciences [NCATS]
NIH Chemical Genomics Center [NCGC]
U.S. Environmental Protection Agency [EPA]
National Institutes of Environmental Health Sciences [NIEHS]
National Toxicology Program [NTP]
U.S. Food and Drug Administration [FDA]
Compound auto fluorescence often interferes with screening of the compound library against various biological targets and signaling pathways. Some of these compounds may have fluorophoric properties. Such properties may interfere with the assay outputs resulting in false positives and/or negatives. To decrease such complications and ensure the compound activities are relevant in terms of biological response, the Tox21 10K compound library was screened for auto fluorescence.
From the fluorophores used as reporter signals in our screening assays, the auto fluorescence equivalencies of compounds against three fluorophores have been evaluated: Triamterene, Fluorescein and Rose Bengal sodium for blue, green and red fluorescence, respectively. The fluorescence intensities were measured using Excitation/Emission wavelengths at 405/460nm, 485/535nm and 540/590nm for blue, green and red labels, respectively. This assay includes the green fluorescence data.
Tox21 Assay Protocol Summary:
2,000 HepG2 cells in 5 uL of culture medium (MEM containing 10% FBS) per well were dispensed into black wall/clear bottom 1536-well plates using a Multidrop Combi Dispenser (ThermoFisher Scientific, Waltham, MA). The assay plates were incubated overnight at 37 C to allow cell attachment to the well bottom, followed by the transfer of 23 nL compound or DMSO vehicle by a pintool work station (Kalypsys , San Diego, CA). After the assay plates were incubated for 1 hr at 37 C and 5% CO2, fluorescence intensities in the assay plates were measured by an Envision (PerkinElmer, Shelton, CT) plate reader using three labels for measuring blue, green and red fluorescence at […] 460, 535 and 590 nm respectively.
On the technique in general: Quantitative high-throughput screening tests each substance at several concentrations.
`Cc1c(COC(=O)[C@@H]2[C@H](/C=C(\Cl)C(F)(F)F)C2(C)C)cccc1-c1ccccc1`: the outcome was inactive.
The value for `NNC(=S)NN` was “inactive”; that for `c1ccc(P(c2ccccc2)c2ccccc2)cc1` was “inactive”.
On to `CCC(C)(C)c1ccc(O)cc1`, for which the compound was called inactive.
Turning to `CC(C)N(C(=O)SCC(Cl)=C(Cl)Cl)C(C)C`, the call was inactive.
The value for `Cc1ccc(N)c(N)c1` was “inactive”; that for `O=P(O)(O)CCCl` was “inactive”.
As to `CCCCCc1cc(O)cc(O)c1`, the call was inactive.
Consider `C#C[C@]1(O)CC[C@H]2[C@@H]3CCC4=CC(=O)CC[C@]4(C)[C@H]3CC[C@@]21C`, for which the outcome was inactive.
The value for `Cc1ccc(OP(=O)(Oc2ccc(C)cc2)Oc2ccc(C)cc2)cc1` was “inactive”; that for `CCN(CC)C(=O)/C(Cl)=C(\C)OP(=O)(OC)OC` was “inactive”; that for `CCCCCCCCC(=O)NCc1ccc(O)c(OC)c1` was “inactive”.
For the compound `CCC(CC)Nc1c([N+](=O)[O-])cc(C)c(C)c1[N+](=O)[O-]`, the outcome was inactive.
Regarding `CCCCC(CC)COC(=O)c1ccc(C(=O)OCC(CC)CCCC)c(C(=O)OCC(CC)CCCC)c1` (stereo not given), the call was inactive.
For the compound `Oc1c(Cl)c(Cl)c(Cl)c(Cl)c1Cl`, the compound was classed as inactive.
As for `CNC(=O)Oc1cccc2c1OC(C)(C)O2`, the outcome was inactive.
Consider `C=CCc1ccc(OC)cc1`, for which the outcome was inactive.
With `CCCCCCCCOC(=O)c1ccccc1C(=O)OCCCCCCCC`, the call was inactive.
Regarding `Nc1c(Cl)cc([N+](=O)[O-])cc1Cl`, the call was inactive.
Regarding `CCN(N=O)C(N)=O`, the call was inactive.
As to `Nc1ccncc1`, the compound was called inactive.
For `CC(C)C(=O)OCC(C)(C)C(OC(=O)C(C)C)C(C)C` (stereo not given), the call was inactive.
Consider `CCN(CC)N=O`, for which the result was inactive.
With `CC(C)c1ccc(CO)cc1`, the compound was classed as inactive.
The value for `CC(C)(OOC(C)(C)c1ccccc1)c1ccccc1` was “inactive”.
Consider `O=C(CCl)c1ccccc1`, for which the outcome was inactive.
`COc1ccc(C=O)cc1`: the compound was called inactive.
With `CNC(=O)N(C)c1nnc(C(C)(C)C)s1`, the call was inactive.
Take `CC(C)NC(C)C`: the outcome was inactive.
Consider `Oc1cc(Cl)ccc1Cl`, for which the outcome was inactive.
In the case of `CCC(C)c1cc([N+](=O)[O-])cc([N+](=O)[O-])c1O` (stereo not given), the compound was classed as inactive.
In the case of `CCCCN(CCCC)N=O`, the call was inactive.
The value for `C=CC(=O)OCCO` was “inactive”; that for `C[C@]12CCC(=O)C[C@@H]1CC[C@@H]1[C@@H]2CC[C@]2(C)[C@@H](O)CC[C@@H]12` was “inactive”; that for `c1nc[nH]n1` was “inactive”.
To `CCOC(=S)S` belongs “inactive”; to `C=CCc1ccc2c(c1)OCO2`, “inactive”.
`CCOc1cc(Oc2ccc(C(F)(F)F)cc2Cl)ccc1[N+](=O)[O-]`: the outcome was inactive.
On to `NCc1cccnc1`, for which the compound was classed as inactive.
`O=Cc1ccco1`: the compound was classed as inactive.
